Results reported in PubChem BioAssay (NCATS).
Inconclusive results are not listed. Values without a mark were called inactive. The source made the active and inactive calls. Calls come from the whole dose curve; as a rule, active = well fitted inhibition curve with a large enough effect; inconclusive = small, poorly fitted or top-dose-only effect; inactive = flat fitted curve, though single readings scatter.
Potency is the fitted concentration of half-maximal effect.

What follows are molecules tested on PC49 (assay: qHTS profiling for inhibitors of Plasmodium falciparum proliferation (AID 504749; note: nearly all actives have a fitted effect of over 60% in size;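 for activity, negative = inhibition: 0% = DMSO vehicle and full inhibition = artemisinin control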)). Conditions: P. falciparum in erythrocytes, SYBR Green DNA, 72 h; series mostly up to 28.7 µM; activity, negative = inhibition: at the top concentration.
In short: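 SYBR Green fluorescence (ex 485 nm, em 535 nm) reports parasite DNA after 72 h compound exposure of infected red cells at 0.3% parasitemia, 2.5% hematocrit; signal normalized to 0.29 uM artemisinin and vehicle wells.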
`CC(=O)Nc1ncc([N+](=O)[O-])s1` was tested, and the “activity, negative = inhibition” value was 9.9%. In the case of `C#C[C@]1(O)CC[C@H]2[C@@H]3CCc4cc(OC)ccc4[C@H]3CC[C@@]21C`, the “activity, negative = inhibition” value is reported as 3.97%. For `CC(=O)Nc1ccc(CC(=O)O)cc1`, the “activity, negative = inhibition” value was 9.57%. In the case of `COc1ccc(-c2cc(C(F)F)nn2-c2ccc(S(N)(=O)=O)cc2)cc1F`, the “activity, negative = inhibition” value is reported as 6.35%. With `Nc1ccc(S(=O)(=O)Nc2cnc3ccccc3n2)cc1` the “activity, negative = inhibition” value was 3.05%. In the case of `CCCCCCCCCCCCCCCCO`, the “activity, negative = inhibition” value is reported as 3.42%. With `Cc1cccc(C)c1NC(=O)CN1CCCC1` the “activity, negative = inhibition” value was -0.236%. For `C[N+]1(CC2COC(c3ccccc3)(C3CCCCC3)O2)CCCCC1` (stereo not drawn), the Potency was 6.31 µM (active). In the case of `CCCCNc1ccc(C(=O)OCCOCCOCCOCCOCCOCCOCCOCCOCCOC)cc1`, the “activity, negative = inhibition” value is reported as 4.42% [at 12.8 µM]. For `NC(=S)N/N=C/c1cccnc1`, the “activity, negative = inhibition” value was 1.97%. `O=C(O)P(=O)(O)O` was tested, and the “activity, negative = inhibition” value was 8.33%. With `c1ccc(CC2=NCCN2)cc1` the “activity, negative = inhibition” value was 1.24% [at 12.8 µM]. For `COc1ccc2c(c1)c1c3n2CCN(C)C3=NCC1`, the “activity, negative = inhibition” value was -7.58%. `O=C(O)C1(C(=O)O)CCC1.[NH2-].[NH2-].[Pt+2]` was tested, and the “activity, negative = inhibition” value was 9.35%. For `COc1cc(C(=S)N2CCOCC2)ccc1O`, the “activity, negative = inhibition” value was 8.57%. For `O=C(O)C(Cc1cc(I)c(O)c(I)c1)c1ccccc1` (stereo not drawn), the “activity, negative = inhibition” value was 0.334%. For `COP(=O)(OC)OC(c1ccc(Cl)cc1)P(=O)(OC)OC` (stereo not drawn), the “activity, negative = inhibition” value was 10.4%. `CCCCNC(=O)NS(=O)(=O)c1ccc(N)cc1` was tested, and the “activity, negative = inhibition” value was 11.9%. In the case of `CC(=O)Nc1ccc(OCC(O)CNC(C)C)cc1` (stereo not drawn), the “activity, negative = inhibition” value is reported as 1.53%. In the case of `CCCCCCCCOc1ccc(C(=O)c2ccccc2)c(O)c1`, the “activity, negative = inhibition” value is reported as 6.02%. With `CCOc1ccccc1OCCN[C@H](C)Cc1ccc(OC)c(S(N)(=O)=O)c1` the “activity, negative = inhibition” value was 7.79%. For `NS(=O)(=O)c1cc(C(=O)O)cc(N2CCCC2)c1Oc1ccccc1`, the “activity, negative = inhibition” value was 13.5% [at 12.8 µM]. `CCCCc1cc2ccccc2c(OCCN(C)C)n1` was tested, and the “activity, negative = inhibition” value was 4.48% [at 12.8 µM]. In the case of `CNCCc1ccccn1`, the “activity, negative = inhibition” value is reported as 12% [at 12.8 µM]. For `CC(=O)NC(=O)c1ccccc1O`, the “activity, negative = inhibition” value was 4.34%. With `CCNC(=O)NCc1cccc(Cl)c1` the “activity, negative = inhibition” value was 0.164%. In the case of `CCc1oc2ccccc2c1C(=O)c1cc(Br)c(O)c(Br)c1`, the “activity, negative = inhibition” value is reported as 2.97%. For `CC(C)Cn1cnc2c1c(=O)n(C)c(=O)n2C`, the “activity, negative = inhibition” value was 1.6%. For `CCCCCCCCCCCCCC[N+](C)(C)Cc1ccccc1`, the Potency was 7.94 µM (active). In the case of `CCN(CC)CCNC(=O)c1cc(Br)c(N)cc1OC`, the “activity, negative = inhibition” value is reported as -1.09%. For `CCNC(=O)/C=C/c1cccc(Br)c1`, the “activity, negative = inhibition” value was -10.8%. `NC(=O)c1ccccc1O` was tested, and the “activity, negative = inhibition” value was 5.53%. With `Nc1ccc(S(=O)(=O)NCc2ccccc2)cc1` the “activity, negative = inhibition” value was 2.99%. In the case of `Cc1cc(NS(=O)(=O)c2ccc(N)cc2)nc(C)n1`, the “activity, negative = inhibition” value is reported as 7.19%. `C#C[C@]1(O)CC[C@H]2[C@@H]3CCC4=Cc5oncc5C[C@]4(C)[C@H]3CC[C@@]21C` was tested, and the “activity, negative = inhibition” value was 0.383%. In the case of `CC(=O)Oc1ccc(C)cc1`, the “activity, negative = inhibition” value is reported as -11.2%. With `NC(=O)n1c(O)c(C(=O)c2cccs2)c2cc(Cl)ccc21` the “activity, negative = inhibition” value was 5.36%. For `CCN1/C(=C/C=C/c2sc3ccccc3[n+]2CC)Sc2ccccc21`, the Potency was 1.12 µM (active).
